# Where “and” joins values, the source holds several entries; their conditions need not be identical. Equal entries are not always repeated. Records with an inconclusive call do not appear. Calls of active or inactive are those of the source. Unless noted, no stated cut-off is given here; in the data, active means inhibition above about 80%; inactive means the rest.
# What was measured:
# [1] = ICB984 medulloblastoma cell growth inhibition, synergistic combos for chromothripsis tumors, cisplatin or BGB combos (AID 1671451; call rule not given here;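 further: cells exposed for 96 hours before readout; 0% = vehicle DMSO and 100% = killing by high DMSO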); conditions: ICB984 medulloblastoma cells, drug combinations, stronger effect = higher value
# [2] = LFS_MB_1R medulloblastoma cell growth inhibition, synergistic combos for chromothripsis tumors, cisplatin or BGB combos (AID 1671452); conditions: LFS_MB_1R medulloblastoma cells, stronger effect = higher value;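 further: cells exposed for 96 hours before readout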
# [3] = HTB85 osteosarcoma cell growth inhibition, synergistic combos for chromothripsis tumors, BGB or cisplatin IC20 combos (AID 1671453); conditions: HTB85 osteosarcoma cells, drug combinations, stronger effect = higher value;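 further: cells exposed for 96 hours before readout; 0% = vehicle DMSO and 100% = high DMSO killing control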
# [4] = CRL2098 osteosarcoma cell growth inhibition, synergistic combos for chromothripsis tumors, BGB or cisplatin IC20 combos (AID 1671454); conditions: CRL2098 osteosarcoma cells, drug combinations, stronger effect = higher value;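 further: cells exposed for 96 h before readout; 0% = vehicle DMSO and 100% = killing by high DMSO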
# [5] = HD-MB03 medulloblastoma cell growth inhibition, synergistic combos for chromothripsis tumors, BGB or cisplatin IC20 combos (AID 1671455; in the data active means inhibition above about 83%;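 further: 0% = vehicle DMSO and 100% = high DMSO as cytotoxic control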); conditions: HD-MB03 medulloblastoma cells, stronger effect = higher value
# [6] = viability loss in pontine glioma line – cell-based, SU-DIPG-XXV, MIPE5.0, CellTiter-Glo, qHTS, dose response (AID 1347065; cut-off not given, nearly all actives have AC50 up to about 26 µM;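 further: cells exposed to compound for 48 hours before ATP readout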); conditions: CellTiter-Glo ATP luminescence
# [7] = JHH-DIPG-1 glioma cell viability, MIPE5.0 library, CellTiter-Glo luminescence, qHTS (AID 1347067; cut-off not given, nearly all actives have AC50 up to about 26 µM;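 further: cells exposed to compound for 48 hours before readout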); conditions: JHH-DIPG-1 glioma viability, CellTiter-Glo ATP luminescence
# [8] = SU-DIPG-XXV glioma cell viability, MIPE5.0 library, qHTS (AID 1347068; cut-off not given, nearly all actives have IC50 up to about 30 µM)
# [9] = sensitizers of A549 cells to miR-34 induction, primary screen, imaging, A549 dox-inducible miR-34, nuclei and caspase counts (AID 1347080;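 active means compounds whose cell count with miR-34 switched on is under 0.7 times the count with it off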); conditions: A549 miR-34 inducible, Hoechst nuclei count, 48 h
# [10] = phospholipid biosynthesis inhibitors in animal cells, primary screen, cell-based, LOPAC library, screen 4 (AID 1347384; call rule not given here); conditions: phospholipid biosynthesis inhibition screen, at 10 µM
# [11] = molecular target: NAD(+) hydrolase SARM1 (Homo sapiens) (UniProt Q6SZW1); assay: SARM1 TIR NADase inhibitors, cell lysate, NAD-Glo luminescence (AID 1508614;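 active means compound whose remaining NAD level is above about 45 nM, limit read from the data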); conditions: SAM-TIR HEK293T lysate NADase, at 1 µM, stronger effect = higher value
# [12] = molecular target: Mitogen-activated protein kinase 7 (Homo sapiens) (UniProt Q13164); assay: ERK5 transactivation activators in reporter cells, primary screen, cell-based, HTS (AID 1508626;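 active means luciferase signal above three times the same-plate solvent-only control wells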;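 further: luciferase driven by Gal4-ERK5 fusion binding five Gal4 sites before minimal TATA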); conditions: HeLa Gal4-ERK5 transactivation, 18 h, at 5 µM, stronger effect = higher value
# [13] = viability rescue of complex I mutant cybrids, primary screen, cell-based, galactose medium, ATP luminescence (AID 1645843;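 active means z-score of at least 1.8 in each of two replicates, scored against plate mean and spread of sample wells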;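 further: positive z means more ATP and so rescue of galactose-driven cybrid death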); conditions: complex I mutant cybrid cells, 72 h, stronger effect = higher value
# [14] = LFS_MB_P medulloblastoma growth inhibition, cell-based, chromothripsis tumors, cisplatin or BGB combos (AID 1671449); conditions: LFS_MB_P medulloblastoma cells;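 further: cells exposed for 96 hours; 0% = vehicle DMSO and 100% = killing by high DMSO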
# [15] = HDN33 neuroblastoma growth inhibition, cell-based, chromothripsis tumors, cisplatin or BGB combos (AID 1671450); conditions: HDN33 neuroblastoma cells, stronger effect = higher value;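 further: cells exposed to compound for four days; 0% = vehicle DMSO and 100% = cell killing by high DMSO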
# [16] = SU-DIPG-VI glioma cell viability, MIPE4.0 library, CellTiter-Glo luminescence, qHTS (AID 1347066; cut-off not given, nearly all actives have AC50 up to about 30 µM;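 further: cells exposed to compound for 48 hours before readout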); conditions: CellTiter-Glo ATP luminescence
# [17] = inhibitors of Cryptococcus chitosan production, flow cytometry, Cibacron Brilliant Red staining (AID 1347148; call rule not given here;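 further: compound exposure lasted three days at 37 degrees C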); conditions: Cryptococcus neoformans chitosan, stronger effect = lower value; at 10 µM unless noted
# [18] = survival rescue of mitochondrial mutant cells in low glucose, primary screen, MELAS cybrids, Rieske KO mouse fibroblasts, CellTiter-Glo (AID 1508586;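 active means mean z-score across replicates of 1.96 or higher in either the MELAS or the Rieske mutant cell line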;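 further: z relative to plate mean and SD of compound and empty wells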)
# [19] = measured here: 5 uM single agent, at 5 µM
# [20] = measured here: combination with BGB IC40, at 0.05 µM
# [21] = measured here: combination with cisplatin, at 0.5 µM
# [22] = measured here: combination with cisplatin, at 5 µM
# [23] = measured here: with BGB IC20, at 0.5 µM
# [24] = measured here: with BGB IC20, at 5 µM
# [25] = measured here: with cisplatin IC20, at 0.5 µM
# [26] = measured here: with cisplatin IC20, at 5 µM
# [27] = measured here: combination with BGB at IC20, at 0.5 µM
# [28] = measured here: combination with cisplatin at IC20, at 0.5 µM
# [29] = measured here: combo with BGB at IC20, at 0.5 µM
# [30] = measured here: combo with cisplatin at IC20, at 0.5 µM
# [31] = stronger effect = lower value, cell number ratio, induced over uninduced
# [32] = measured here: relative caspase fold change +Dox/-Dox
# [33] = measured here: total cells with miR-34 induction, stronger effect = lower value
# [34] = measured here: total cells without miR-34 induction
# [35] = at 0.5 µM, stronger effect = higher value
# [36] = measured here: combination with BGB IC20, at 0.005 µM
# [37] = measured here: combination with BGB IC40, at 0.005 µM
# [38] = measured here: combination with cisplatin, at 0.5 µM, stronger effect = higher value
# [39] = measured here: combination with cisplatin, at 5 µM, stronger effect = higher value
# [40] = measured here: with BGB IC20 combination, at 0.5 µM
# [41] = measured here: with cisplatin IC20 combination, at 0.5 µM
# [42] = MELAS cybrid survival, CellTiter-Glo 48 h, stronger effect = higher value
# [43] = Rieske KO mouse fibroblast survival, CellTiter-Glo 72 h
# Mitogen-activated protein kinase 7 (Homo sapiens), sequence (Q13164 whole entry, looked up, the tested form may be a part): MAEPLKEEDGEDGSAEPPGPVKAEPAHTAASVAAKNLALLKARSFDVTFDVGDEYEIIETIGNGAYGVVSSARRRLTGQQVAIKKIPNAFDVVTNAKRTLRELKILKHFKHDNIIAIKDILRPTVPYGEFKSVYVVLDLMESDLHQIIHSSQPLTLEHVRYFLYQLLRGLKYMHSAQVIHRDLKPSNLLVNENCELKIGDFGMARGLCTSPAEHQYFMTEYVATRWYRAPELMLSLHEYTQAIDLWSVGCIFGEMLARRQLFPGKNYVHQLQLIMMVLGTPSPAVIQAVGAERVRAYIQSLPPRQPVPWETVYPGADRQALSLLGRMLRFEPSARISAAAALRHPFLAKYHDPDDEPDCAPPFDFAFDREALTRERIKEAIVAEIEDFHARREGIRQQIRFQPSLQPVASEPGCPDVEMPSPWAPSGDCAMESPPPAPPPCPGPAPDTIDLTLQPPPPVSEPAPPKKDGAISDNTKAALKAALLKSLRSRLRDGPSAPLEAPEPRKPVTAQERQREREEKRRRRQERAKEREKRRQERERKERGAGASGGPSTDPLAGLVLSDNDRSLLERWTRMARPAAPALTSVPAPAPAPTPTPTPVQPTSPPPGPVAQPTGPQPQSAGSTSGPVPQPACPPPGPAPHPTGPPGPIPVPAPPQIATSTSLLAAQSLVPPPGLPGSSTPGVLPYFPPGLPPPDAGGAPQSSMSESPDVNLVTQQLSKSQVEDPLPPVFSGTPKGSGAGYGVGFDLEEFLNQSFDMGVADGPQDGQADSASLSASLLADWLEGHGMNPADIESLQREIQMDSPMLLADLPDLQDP
# NAD(+) hydrolase SARM1 (Homo sapiens), sequence (Q6SZW1 whole entry, looked up, the tested form may be a part): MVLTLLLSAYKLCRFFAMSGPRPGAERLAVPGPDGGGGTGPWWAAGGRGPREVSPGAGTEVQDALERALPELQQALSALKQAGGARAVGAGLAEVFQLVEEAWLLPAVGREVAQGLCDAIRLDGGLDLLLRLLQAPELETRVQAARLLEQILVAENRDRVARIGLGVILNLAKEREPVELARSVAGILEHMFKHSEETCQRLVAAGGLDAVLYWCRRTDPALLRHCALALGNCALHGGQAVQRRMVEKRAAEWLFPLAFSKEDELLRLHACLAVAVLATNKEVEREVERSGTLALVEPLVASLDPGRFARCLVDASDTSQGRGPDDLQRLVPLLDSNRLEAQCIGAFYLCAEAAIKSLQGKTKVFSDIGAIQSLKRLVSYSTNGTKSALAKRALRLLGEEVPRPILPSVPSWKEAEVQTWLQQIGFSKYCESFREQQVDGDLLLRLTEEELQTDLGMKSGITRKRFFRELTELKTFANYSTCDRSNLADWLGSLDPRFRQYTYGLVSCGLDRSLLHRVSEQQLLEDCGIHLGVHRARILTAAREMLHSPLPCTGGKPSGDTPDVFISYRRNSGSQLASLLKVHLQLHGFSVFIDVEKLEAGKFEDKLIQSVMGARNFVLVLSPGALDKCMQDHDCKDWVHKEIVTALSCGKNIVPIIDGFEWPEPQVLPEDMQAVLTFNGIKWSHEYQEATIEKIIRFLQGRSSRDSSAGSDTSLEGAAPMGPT
structure (smiles),measurement,setting,value
O=NN(CCCl)C(=O)NC1CCCCC1,inhibition,"[1]; BGB IC40 combo, at 0.05 µM",-15.4% and -60.7%
same,inhibition,[1]; at 0.5 µM,-38.4% (inactive) and -29.6% (inactive)
same,inhibition,"[1]; cisplatin combo, at 0.05 µM",-18.7% and -67%
same,inhibition,"[1]; cisplatin combo, at 0.5 µM",-33.8% and -42.1%
same,inhibition,"[1]; cisplatin combo, at 5 µM",-56.7% and -19.2%
same,inhibition,[1]; [19],-34.3% and -15.2%
same,inhibition,[2]; at 0.5 µM,-15.1% (inactive) and -17.6% (inactive)
same,inhibition,[2]; [20],-47.7% and -29.7%
same,inhibition,[2]; [21],-17.2% and -26.3%
same,inhibition,[2]; [22],-19.8% and 0.28%
same,inhibition,[3]; at 0.5 µM,-14.3% (inactive) and -7.5% (inactive)
same,inhibition,[3]; [23],-27% and -24%
same,inhibition,[3]; [24],-2.92% and -20.1%
same,inhibition,[3]; [25],-13.8% and 2.41%
same,inhibition,[3]; [26],-45.5% and 7.57%
same,inhibition,"[3]; single agent, at 5 µM",-16.4% and -4.13%
same,inhibition,[4]; at 0.5 µM,-30.9% (inactive) and -17.1% (inactive)
same,inhibition,[4]; [27],-24.6% and 7.17%
same,inhibition,[4]; [28],-72.6% and -17.3%
same,inhibition,[5]; at 0.5 µM,-11.2% (inactive) and -8.17% (inactive)
same,inhibition,[5]; [29],-11.5% and -2.92%
same,inhibition,[5]; [30],-6.91% and -12.4%
O=NN(CCCl)C(=O)NCCCl,outcome,[6],inactive
same,outcome,[7],inactive
same,outcome,[8],inactive
same,fold change,[9]; [31],0.948 (inactive) and 0.902 (inactive)
same,fold change,[9]; [32],1.47 and 4.57
same,cell count,[9]; [33],8130 and 9540
same,cell count,[9]; [34],8570 and 10600
same,outcome,[10],inactive
same,remaining NAD,[11],10 nM (inactive)
same,luciferase signal,[12],204 AU (inactive)
same,z-score,[13],-0.84 (inactive)
same,inhibition,[14]; [35],-2.88% (inactive)
same,inhibition,[14]; [36],-4.26%
same,inhibition,[14]; [37],-31.6%
same,inhibition,[14]; [20],-3.31%
same,inhibition,[14]; [38],2.24%
same,inhibition,[14]; [39],-36.8%
same,inhibition,"[15]; BGB combo, at 5 µM",-14.5%
same,inhibition,[15]; at 0.5 µM,6.29% (inactive)
same,inhibition,"[15]; cisplatin combo, at 5 µM",-3.04%
same,inhibition,[15]; [40],11.2%
same,inhibition,[15]; [41],-4.17%
same,inhibition,"[15]; single agent, at 5 µM",-8.15%
same,inhibition,"[1]; BGB IC20 combo, at 0.005 µM",5.44%
same,inhibition,"[1]; BGB IC40 combo, at 0.005 µM",-42.6%
same,inhibition,"[1]; BGB IC40 combo, at 0.05 µM",-39%
same,inhibition,[1]; at 0.5 µM,-40.7% (inactive)
same,inhibition,"[1]; cisplatin combo, at 0.05 µM",-44.5%
same,inhibition,"[1]; cisplatin combo, at 0.5 µM",-65.9%
same,inhibition,"[1]; cisplatin combo, at 5 µM",-35.2%
same,inhibition,[1]; [19],-15.7%
same,inhibition,[2]; at 0.5 µM,-12.2% (inactive)
same,inhibition,[2]; [20],-13.6%
same,inhibition,[2]; [21],10.3%
same,inhibition,[2]; [22],-12%
same,inhibition,[3]; at 0.5 µM,-10.6% (inactive)
same,inhibition,[3]; [23],-23%
same,inhibition,[3]; [24],17.7%
same,inhibition,[3]; [25],-10.4%
same,inhibition,[3]; [26],11.5%
same,inhibition,"[3]; single agent, at 5 µM",11%
same,inhibition,[4]; at 0.5 µM,-22.8% (inactive)
same,inhibition,[4]; [27],-7.62%
same,inhibition,[4]; [28],2.1%
same,inhibition,[5]; at 0.5 µM,-9.81% (inactive)
same,inhibition,[5]; [29],-13.2%
same,inhibition,[5]; [30],-3.83%
Cc1ccsc1C(=CCCN1CCC[C@@H](C(=O)O)C1)c1sccc1C,outcome,[6],inactive
same,outcome,[7],inactive
same,outcome,[8],inactive
NNc1nncc2ccccc12,outcome,[6],inactive
same,outcome,[16],inactive
same,outcome,[7],inactive
same,fold change,[9]; [31],1.01 (inactive) and 0.821 (inactive)
same,fold change,[9]; [32],1.23 and 1.05
same,cell count,[9]; [33],10000 and 10300
same,cell count,[9]; [34],9890 and 12600
same,outcome,[10],inactive
same,remaining NAD,[11],10 nM (inactive)
same,luciferase signal,[12],280 AU (active)
same,z-score,[13],0.12 (inactive)
Cc1[nH]c(=O)c(C#N)cc1-c1ccncc1,outcome,[6],inactive
same,outcome,[7],inactive
same,outcome,[8],inactive
same,fold fluorescence,[17],6.33 [at 236.7 µM] (inactive)
same,outcome,[10],inactive
same,z-score,[18]; [42],-0.327 (inactive) and 0.548 (inactive) and 0.108 (inactive)
same,z-score,[18]; [43],0.87 and -0.397 and -0.212
same,remaining NAD,[11],10 nM (inactive)
same,z-score,[13],0.46 (inactive) and 0.67 (inactive) and 0.525 (inactive)
CC(=O)O[C@]1(C(C)=O)CC[C@H]2[C@@H]3C=C(Cl)C4=CC(=O)[C@@H]5C[C@@H]5[C@]4(C)[C@H]3CC[C@@]21C,AC50,[6],33.2 µM (active)
same,outcome,[16],inactive
same,outcome,[8],inactive
same,fold change,[9]; [31],0.956 (inactive) and 0.85 (inactive)
same,fold change,[9]; [32],1.52 and 2.1
same,cell count,[9]; [33],8890 and 7970
same,cell count,[9]; [34],9300 and 9380
same,outcome,[10],inactive
same,z-score,[18]; [42],-0.4 (inactive)
same,z-score,[18]; [43],-0.158
same,remaining NAD,[11],10 nM (inactive)
same,luciferase signal,[12],52 AU (inactive)
same,z-score,[13],1.89 (inactive) and 0.36 (inactive)
CC(N)C12CC3CC(CC(C3)C1)C2 (configuration not stated),outcome,[6],inactive
same,outcome,[16],inactive
same,outcome,[8],inactive
same,remaining NAD,[11],10 nM (inactive)
same,luciferase signal,[12],48 AU (inactive)
same,z-score,[13],1.03 (inactive) and -0.17 (inactive) and -0.24 (inactive)
same,inhibition,[14]; [35],6% (inactive)
same,inhibition,[14]; [36],-16.1%
same,inhibition,[14]; [37],-38.1%
same,inhibition,[14]; [20],-30.6%
same,inhibition,[14]; [38],9.24%
same,inhibition,[14]; [39],-22.9%
same,inhibition,"[15]; BGB combo, at 5 µM",-28.3%
same,inhibition,[15]; at 0.5 µM,-32.5% (inactive)
same,inhibition,"[15]; cisplatin combo, at 5 µM",-20.2%
same,inhibition,[15]; [40],-33.5%
same,inhibition,[15]; [41],-23.6%
same,inhibition,"[15]; single agent, at 5 µM",-36.9%
same,inhibition,"[1]; BGB IC20 combo, at 0.005 µM",-4.5%
same,inhibition,"[1]; BGB IC40 combo, at 0.005 µM",-19.4%
same,inhibition,"[1]; BGB IC40 combo, at 0.05 µM",-14.2%
same,inhibition,[1]; at 0.5 µM,-43.5% (inactive)
same,inhibition,"[1]; cisplatin combo, at 0.05 µM",-17.4%
same,inhibition,"[1]; cisplatin combo, at 0.5 µM",-54.1%
same,inhibition,"[1]; cisplatin combo, at 5 µM",-42.4%
same,inhibition,[1]; [19],12.3%
same,inhibition,[2]; at 0.5 µM,-32.9% (inactive)
same,inhibition,[2]; [20],-22.2%
same,inhibition,[2]; [21],-47.8%
same,inhibition,[2]; [22],-25.5%
same,inhibition,[3]; at 0.5 µM,-15.6% (inactive)
same,inhibition,[3]; [23],-39.8%
same,inhibition,[3]; [24],-20.6%
same,inhibition,[3]; [25],-6.13%
same,inhibition,[3]; [26],-66.2%
same,inhibition,"[3]; single agent, at 5 µM",-17.9%
same,inhibition,[4]; at 0.5 µM,-53.4% (inactive)
same,inhibition,[4]; [27],-8.22%
same,inhibition,[4]; [28],-77.6%
same,inhibition,[5]; at 0.5 µM,-18.7% (inactive)
same,inhibition,[5]; [29],-21.4%
same,inhibition,[5]; [30],-22.1%
